Source: PubChem
Pf Dd2 inh: Plasmodium falciparum Dd2 growth inhibition; Potency, µM (top dose mostly 28.9 µM), usual class: inhibitors; AID 1347417; 120,000 tested, 4.3% active; P. falciparum Dd2 growth, SYBR Green, 72 h; active means well fitted inhibition curve with a large enough effect; further: nearly all actives have a fitted effect of over 65% in size
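Readout: SYBR Green fluorescence, 485 nm excitation, 535 nm emission, after ~16 h lysis at 37C. Before that, Dd2-infected red cells (2.5% hematocrit) grew 72 h with compound, 29 uM top final concentration.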
Numbers stand for hits; – = inactive; [ ] = remark or other dose. This is one part of a sample in which hits are shown more often than they occur.

SMILES	Pf Dd2 inh
C[C@H](O)c1c(-c2ccc(F)cc2)noc1C(=O)N1CCC1	–
O=C(C1CN(S(=O)(=O)c2ccccc2)CC12CCCCC2)N1CCOCC1 (stereo not drawn)	–
CCC(=O)N1Cc2ccccc2CC2(CCCN2Cc2ccccn2)C1 (stereo not drawn)	–
CCOC(=O)CSc1nc2ccc(NC(=O)c3ccc(Cl)cc3)cc2s1	–
Cc1noc(-c2cn(C3CCN(C(=O)c4ccco4)CC3)nn2)n1	–
COc1cccc(N2CCN(C(=O)c3cccn3-c3nnc(N4CCCCC4)s3)CC2)c1	–
CN1CCN(c2ccc(-c3noc([C@@H]4CCCN4Cc4ccccc4)n3)cn2)CC1	7.9µM
Nc1c(C(=O)Nc2ccccc2)sc2nc3c(cc12)CN(Cc1ccccc1)CC3	–
CCCN(Cc1ccncc1)C(=O)CC1C(=O)NCCN1Cc1ccoc1 (stereo not drawn)	–
Cc1nnc2n1CCC(NC(=O)CC1=CCCCC1)CC2 (stereo not drawn)	–
O=C(NC1CCCN(c2cc(-c3ccc(Cl)cc3)[nH]n2)C1)c1ccoc1 (stereo not drawn)	–
CCOC(=O)c1cc(-c2ccccc2)n(CCC(=O)Nc2cc(OCC)ccc2OCC)c1C	–
Cc1nnc2n1CCC(NC(=O)c1cccn1C)CC2 (stereo not drawn)	–
CCOC(=O)c1ccc(N2C(=O)c3[nH]nc(-c4ccc(OC)cc4)c3C2c2ccc(C)cc2)cc1 (stereo not drawn)	8.91µM
COc1cc(-c2onc(C)c2C(=O)NCCc2ccc(F)cc2)cc(OC)c1OC	–
COc1cccc(NC(=O)c2cccn(Cc3ccccc3C)c2=O)c1	–
CNC(=O)C(C)(C)N1CCC[C@H]1C(=O)NCc1ccccc1	–
CN1C[C@@H](NC(=O)Nc2ccc(F)cc2)C[C@H]1c1nc(-c2ccccn2)no1	–
COC1CCN(c2ccc(-c3nc(COc4ccccc4)no3)cn2)CC1	–
Cn1cnc(C(=O)N2CCCN(S(C)(=O)=O)c3ccccc32)c1	–
COc1ccc(-c2cc3nc(C)c(CCC(=O)N4CCN(c5ccccc5)CC4)c(C)n3n2)c(OC)c1	–
O=C(CCCCCn1c(=O)[nH]c2ccccc2c1=O)NCc1ccccc1	10µM
O=C(NCc1ccc(F)cc1Cl)C1CCN(c2cnc3nccnc3c2)CC1	–
Cc1ccccc1NC(=O)N1CCC(CCNC(=O)c2ccnn2C)CC1	–
O=C(NC1CC1)c1ccc2nnc(-c3ccc(F)cc3)n2c1	–
SMILES	Pf Dd2 inh
CCn1ccc(C(=O)N2C[C@H](CO)C[C@H](CN3CCCC3)C2)n1	–
Fc1ccc(-c2noc3ncnc(NCCCN4CCN(c5ccccc5)CC4)c23)cc1	–
O=C1NCc2ccccc2CC12CCCN(Cc1c(Cl)cncc1Cl)C2 (stereo not drawn)	–
COc1ccc(-c2oc3ncn4nc(-c5ccccc5C)nc4c3c2-c2ccc(OC)cc2)cc1	–
Cc1nnc2n1CCC(N(C)C(=O)NCc1ccco1)CC2 (stereo not drawn)	–
CC(C)c1nc2ccc(C(=O)NCc3ccc(N(C)C)cc3)cc2o1	–
Cc1ccn2c(Nc3ccc(F)cc3)c(-c3ccccn3)nc2c1	4.47µM
Fc1ccc(-c2cnc([C@@H]3COCCN3Cc3cccnc3)[nH]2)cc1	–
Cn1ncc(N2CCC(C(=O)Nc3ccccc3CCc3ccccn3)C2)cc1=O (stereo not drawn)	–
O=C(NCc1cccnc1)[C@@H]1C[C@@H](O)CN1C1CCN(C(=O)CCC2CCCC2)CC1	–
NCCn1cc(C(=O)N2CCC(Oc3ccncc3)CC2)nn1	–
CN(Cc1ccccc1)C(=O)CC1CCN(C(=O)c2ccncc2)C1 (stereo not drawn)	–
CCOc1ccc(CNC(=O)CCC(=O)N2CC3CCCN3c3ccccc32)cc1 (stereo not drawn)	12.6µM
O=C(NC1CCCCC1)N1CCC(OC2CCN(Cc3ccccc3)CC2)CC1	–
Clc1ccc(CN2CCC(CNc3ncnc4onc(-c5ccc(Cl)cc5)c34)CC2)cc1	4.47µM
CC(=O)N[C@@H]1CCC[C@@H](C(=O)NCc2cc(C)on2)CC(=O)N(C)C1	–
Cc1cc(F)ccc1NC(=O)c1ccc2nc(Cc3ccccc3)oc2c1	–
CCOc1ccc(-c2cccc(NS(=O)(=O)c3ccc(C)s3)c2)nn1	–
CCOc1ccccc1NC(=O)c1sc2nc3c(cc2c1N)CN(Cc1ccccc1)CC3	10µM
COc1ccc(OC)c(CN2C[C@@H]3C(=O)N(CCCN4CCCC4=O)C(=O)[C@@H]3C2)c1	–
CC(=O)N1Cc2ccccc2CC2(CCCN2CC2CCCC2)C1 (stereo not drawn)	10µM
COc1ccc(NC(=O)c2c(NC(=O)COc3ccccc3)sc3c2CCCCC3)cc1	–[0.594 µM]
CCOc1ccccc1NC(=O)C[C@H]1NC(=O)c2ccccc2NC1=O	–
NC(=O)[C@H](Cc1ccc(O)cc1)NC(=O)C1=C[C@@H](NC(=O)c2cccnc2)[C@@H](O)[C@H](O)C1	–
CN1CCC(N(C)C(=O)C2CCN(C(=O)N3CC4CC(C3)[C@H]3CCCC(=O)N3C4)CC2)CC1 (stereo partly drawn)	–
SMILES	Pf Dd2 inh
COc1ccc(CNC(=O)c2noc(-c3ccc(C)cc3)n2)c(OC)c1	–
COc1cc(NC(=O)N[C@H]2CO[C@H]3[C@@H]2OC[C@@H]3Nc2nccc(-c3ccc(-c4ccccc4)cc3)n2)cc(OC)c1	–
Cc1cnc(CC2CCCN(C(=O)c3ccn[nH]3)C2)n1Cc1ccccc1 (stereo not drawn)	–
O=C(Nc1ccc2oc(-c3ccccc3)nc2c1)c1ccc2ccccc2c1	–
CC(=O)c1ccc(NC(=O)Cn2cccc2-c2nc(-c3ccc4c(c3)OCO4)no2)cc1	–
CCNC(=O)N1CCCCCCNC(=O)[C@@H]2CCCC[C@@H]21	–
c1ccc(CC2=NOC3(CCN(CC4CCCCC4)CC3)C2)cc1	3.5µM
CCn1ncc(CN2CCCC23CCN(c2cc(C)nc4ccccc24)CC3)c1C	2µM
COCc1nc(C2CC(Nc3ccnc4cc(Cl)ccc34)C2)cc(=O)[nH]1 (stereo not drawn)	2.5µM
COc1cccc(Cn2c(Cc3c[nH]c4ccccc34)n[nH]c2=O)c1	–
COc1ccc(NC(=O)NC[C@H]2O[C@H](Cc3cc(-c4cccc(O)c4)on3)CC[C@@H]2O)cc1	–
CNC(=O)N1CCC(C2CCN(Cc3ccncc3)C2)CC1 (stereo not drawn)	–
CC(=O)N1CCC(NC[C@H]2COCc3nc4cc(F)ccc4n32)CC1	–
COCC(=O)NC1CCC12CCN(C(=O)c1ccoc1)CC2 (stereo not drawn)	–
O=C(Cc1ccccc1)Nc1sc2c(c1C(=O)Nc1ccccc1Cl)CCCC2	–
Cc1cc(Cn2cc3c4c(cccc42)[C@H](CC(C)C)N[C@H](C(=O)NCCN(C)C)C3)no1	7.94µM
Cc1ccc(C(=O)N2CCc3cc(CNS(=O)(=O)c4cccs4)ccc32)cc1	8.9µM
O=C(c1ccco1)N1CCCC(c2nn[nH]n2)C1 (stereo not drawn)	–
Cc1nc(C(=O)N2CCOc3c(O)cc(-c4cccc(Cl)c4)cc3C2)cs1	–
C=Cc1ccc(CSc2nc(-c3ccc(C)cc3)nc3c2Cc2c(CO)cnc(C)c2O3)cc1	2.8µM
COc1ccc(N2CCN(C(=O)c3cc(S(=O)(=O)N4CCCCCC4)cn3C)CC2)cc1	–
COC(=O)COc1ccc(-c2nnc(Nc3ccc(O)cc3)c3ccccc23)cc1	–
O=C(CCC1CCCN(Cc2cccnc2)C1)Nc1ccccc1F (stereo not drawn)	–
